Measurements as given in PubChem BioAssay (Tox21).
Inconclusive results are not listed. The source made the active and inactive calls. Unless noted, calls follow the shape of the full dose curve.

Assays:
[1] = Nuclear factor erythroid 2-related factor 2/antioxidant responsive element (Nrf2/ARE) small molecule agonists: qHTS cell viability counter screen in human keratinocytes (AID 1919968; active = well fitted curve in the direction sought with a large enough effect in the repeat runs; an effect the other way counts as inactive or inconclusive; also: nearly all actives have a fitted effect of over 55% in size; also: potency is read from the fitted curve at half-maximal effect)
Method in brief: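 Seed 1,500 KeratinoSens cells per well, then incubate 5 h at 37 C/5% CO2. Add compounds in DMSO and incubate 23 h. Add CellTiter-Fluor, wait 1 h and read fluorescence.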

[2] = Nuclear factor erythroid 2-related factor 2/antioxidant responsive element (Nrf2/ARE) small molecule agonists: luciferase reporter gene qHTS assay in human keratinocytes (AID 1919969); also: nearly all actives have a fitted effect of over 35% in size; also: potency is read from the fitted curve at half-maximal effect
[3] = molecular target: Gonadotropin-releasing hormone receptor (Homo sapiens) (UniProt P30968); experiment: Human gonadotropin-releasing hormone receptor (GnRHR) small molecule agonists, calcium flux assay in GnRHR-HEK293 cells (AID 1920063); also: nearly all actives have a fitted effect of over 35% in size
Method in brief: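 Cells: HEK293 stably expressing human GnRHR. Steps: overnight (18 h) culture, 1 h calcium dye loading at 37 C, compound addition, kinetic fluorescence read at 480/540 nm. Each compound tested at 15 concentrations in triplicate.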

[4] = molecular target: KiSS-1 receptor (Homo sapiens) (UniProt Q969F8); experiment: Human kisspeptin (KISS1R) small molecule agonists, calcium flux assay in KISS1R-HEK293 cells (AID 1920064; active = well fitted curve in the direction sought with a large enough effect in the repeat runs; an effect the other way counts as inactive or inconclusive)
Method in brief: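 Cells plated and incubated 18 h; dye added, 1 h at 37 C; compounds in DMSO pinned in; signal read at 480/540 nm every second for 3 min. Each compound tested at 15 concentrations in triplicate.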

[5] = p53 small molecule agonists, cell-based qHTS assay with human liver microsomes (AID 1963577)
Method in brief: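 Compounds act here after metabolic activation: human liver microsomes and NADPH, both at 0.5 mg/mL final, were co-added to p53RE-bla cells. Incubation ran 16 h at 37 C, followed by LiveBLAzer detection.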

[6] = p53 small molecule agonists, cell-based qHTS assay with rat liver microsomes (AID 1963578)
Method in brief: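 Read-out is beta-lactamase reporter fluorescence (LiveBLAzer, 2 h, room temperature, dark) in p53RE-bla cells treated 16 h at 37 C with compound, rat liver microsomes and NADPH, both 0.5 mg/mL final.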

[7] = p53 small molecule agonists, cell-based qHTS assay with human liver microsomes: qHTS cell viability counter screen (AID 1963579); also: nearly all actives have a fitted effect of over 45% in size; also: potency is read from the fitted curve at half-maximal effect
Method in brief: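 Cells carrying the p53 response-element beta-lactamase reporter are treated for 16 h at 37 C with test compounds in the presence of human liver microsomes and NADPH (both 0.5 mg/mL final); ATP-based CellTiter-Glo luminescence then reports viability.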

[8] = p53 small molecule agonists, cell-based qHTS assay with rat liver microsomes: qHTS cell viability counter screen (AID 1963580); also: nearly all actives have a fitted effect of over 45% in size
Method in brief: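 p53RE-bla HCT-116 cells (4,000/well) rested 5 h at 37 C, then given Tox21 compounds in DMSO with rat liver microsomes (0.5 mg/mL final) plus NADPH (0.5 mg/mL final) for 16 h at 37 C. Viability read by CellTiter-Glo luminescence after 30 min at room temperature.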

[9] = p53 small molecule agonists, cell-based qHTS assay: qHTS cell viability counter screen (AID 1963581); also: nearly all actives have a fitted effect of over 45% in size; also: potency is read from the fitted curve at half-maximal effect
Method in brief: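 Cells: HCT-116 with p53 response element-driven beta-lactamase. Treatment: 16 h, 37 C, compounds in DMSO. Read: CellTiter-Glo luminescence after 30 min RT.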

[10] = p53 small molecule agonists, cell-based qHTS assay (AID 1963582; active = well fitted activation curve with a large enough effect in the signal ratio in the repeat runs, not every such curve was filed as active; the % refers to the signal ratio)
Method in brief: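 Quantitative HTS in p53RE-bla cells: after a 5 h settling period, compounds delivered in DMSO were left on cells for 16 h at 37 C, and reporter induction was measured as fluorescence following 2 h substrate loading.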

[11] = molecular target: 5-hydroxytryptamine receptor 2A (Homo sapiens) (UniProt P28223); experiment: 5-hydroxytryptamine receptor 2A (HTR2A) small molecule agonists, cell-based qHTS assay (AID 1963587); also: nearly all actives have a fitted effect of over 30% in size
Method in brief: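 HTR2A-CHO cells, plated 18 h at 37 C/5% CO2, dye-loaded 1 h at 37 C; compounds in DMSO added by pin tool (agonist mode). Intracellular calcium flux read as kinetic fluorescence on FDSS over 2 min at 1 s intervals.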

[12] = molecular target: Muscarinic acetylcholine receptor M1 (Homo sapiens) (UniProt P11229); experiment: Cholinergic receptor muscarinic 1 (CHRM1) small molecule antagonists, cell-based qHTS assay (AID 1963588); also: nearly all actives have a fitted effect of over 40% in size
Method in brief: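 CHRM1-CHO calcium-flux assay, antagonist mode. Cells were seeded 18 h, dye-loaded 1 h at 37 C and given compound for 5 min at RT, then acetylcholine was added at 50nM. FDSS fluorescence was read 3 min; 15 concentrations, three runs.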

[13] = molecular target: Muscarinic acetylcholine receptor M1 (Homo sapiens) (UniProt P11229); experiment: Cholinergic receptor muscarinic 1 (CHRM1) small molecule agonists, cell-based qHTS assay (AID 1963589); also: nearly all actives have a fitted effect of over 35% in size
Method in brief: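 Agonist-mode qHTS in CHO cells stably carrying human muscarinic M1. Intracellular calcium is tracked by fluorescence every second after compound transfer; each compound runs at 15 concentrations in three independent runs.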

[14] = cAMP Responsive Elements (CRE) small molecule agonists, cell-based qHTS assay (AID 1963590)
Method in brief: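 Agonist mode qHTS in CRE-bla HEK 293T cells: compounds dosed from DMSO for 3 h at 37 C/5% CO2, followed by LiveBLAzer B/G FRET substrate for 2 h at room temperature.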

[15] = cAMP Responsive Elements (CRE) small molecule antagonists, cell-based qHTS assay (AID 1963591; active = well fitted inhibition curve with a large enough effect in the signal ratio in the repeat runs, not every such curve was filed as active; the % refers to the signal ratio)
Method in brief: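 Antagonist mode: test compounds are co-incubated with the adenylyl cyclase activator NKH477 (0.25 uM final) on CRE-bla HEK293T cells for 3 h at 37 °C, followed by LiveBLAzer substrate loading.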

[16] = molecular target: Beta-2 adrenergic receptor (Homo sapiens) (UniProt P07550); experiment: Adrenergic beta2 receptor (ADRB2) small molecule antagonists, cell-based qHTS assay (AID 1963592); also: series mostly up to about 92 µM; nearly all actives have a fitted effect of over 50% in size
Method in brief: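 Cells (CHO, stable ADRB2 overexpression) incubated 18-20hr at 37C; compounds added from DMSO; agonist mix (1nM isoproterenol, 100uM IBMX, 25uM Ro-20-1724) added; 0.5hr RT; d2-cAMP and anti-cAMP-cryptate added; 1hr RT; 665/615 nm read.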

[17] = molecular target: D(2) dopamine receptor (Homo sapiens) (UniProt P14416); experiment: Dopamine D2 receptor (DRD2) small molecule agonists, cell-based qHTS assay (AID 1963594); also: nearly all actives have a fitted effect of over 35% in size
Method in brief: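 HEK293 cells stably expressing DRD2 were cultured 24 h at 37 C, then given Ro20-1724 (0.1 mM final) and compounds for 10 min at room temperature. NKH477 (200nM) was then added for 30 min. cAMP was read by HTRF.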

[18] = molecular target: 5-hydroxytryptamine receptor 2A (Homo sapiens) (UniProt P28223); experiment: 5-hydroxytryptamine receptor 2A (HTR2A) small molecule antagonists, cell-based qHTS assay (AID 1963586); also: nearly all actives have a fitted effect of over 45% in size
Method in brief: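 Antagonist-mode intracellular calcium assay: DOI (4 nM) added after 5 min compound pre-incubation at room temperature to dye-loaded HTR2A-CHO cells. Fluorescence followed for 3 min, sampled every second.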

[19] = molecular target: D(2) dopamine receptor (Homo sapiens) (UniProt P14416); experiment: Dopamine D2 receptor (DRD2) small molecule antagonists, cell-based qHTS assay (AID 1963595; active = well fitted inhibition curve with a large enough effect in the signal ratio in the repeat runs, with a control signal flat; the % refers to the signal ratio)
Method in brief: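 HEK293 cells stably expressing DRD2 were preincubated with 0.1 mM Ro20-1724, then with compound for 10 min at room temperature. Cells were stimulated with 200 nM NKH477 plus 12 nM quinpirole for 30 min, and cAMP was read by HTRF.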

[20] = molecular target: Beta-2 adrenergic receptor (Homo sapiens) (UniProt P07550); experiment: Adrenergic beta2 receptor (ADRB2) small molecule agonists, cell-based qHTS assay (AID 1963593);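 also: CHO cells stably overexpressing human ADRB2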
Method in brief: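 CHO cells stably over-expressing ADRB2 were plated overnight at 37C, then dosed with compounds plus a stimulation mix containing 100uM IBMX and 25uM Ro-20-1724 for 0.5hr at room temperature. cAMP was measured by HTRF competition, 1hr.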

Measured: Potency

Sequence of KiSS-1 receptor (Homo sapiens) (Q969F8 whole entry, looked up): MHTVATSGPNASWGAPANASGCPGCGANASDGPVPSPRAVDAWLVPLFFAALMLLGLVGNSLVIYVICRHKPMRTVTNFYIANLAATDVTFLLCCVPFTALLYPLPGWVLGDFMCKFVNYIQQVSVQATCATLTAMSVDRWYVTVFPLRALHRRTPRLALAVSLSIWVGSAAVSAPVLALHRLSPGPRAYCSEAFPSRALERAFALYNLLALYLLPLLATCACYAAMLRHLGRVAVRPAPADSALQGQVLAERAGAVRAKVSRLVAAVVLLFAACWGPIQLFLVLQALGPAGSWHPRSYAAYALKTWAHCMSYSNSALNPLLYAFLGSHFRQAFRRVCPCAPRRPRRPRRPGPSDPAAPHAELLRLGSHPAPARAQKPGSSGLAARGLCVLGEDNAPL
Sequence of Beta-2 adrenergic receptor (Homo sapiens) (P07550 whole entry, looked up): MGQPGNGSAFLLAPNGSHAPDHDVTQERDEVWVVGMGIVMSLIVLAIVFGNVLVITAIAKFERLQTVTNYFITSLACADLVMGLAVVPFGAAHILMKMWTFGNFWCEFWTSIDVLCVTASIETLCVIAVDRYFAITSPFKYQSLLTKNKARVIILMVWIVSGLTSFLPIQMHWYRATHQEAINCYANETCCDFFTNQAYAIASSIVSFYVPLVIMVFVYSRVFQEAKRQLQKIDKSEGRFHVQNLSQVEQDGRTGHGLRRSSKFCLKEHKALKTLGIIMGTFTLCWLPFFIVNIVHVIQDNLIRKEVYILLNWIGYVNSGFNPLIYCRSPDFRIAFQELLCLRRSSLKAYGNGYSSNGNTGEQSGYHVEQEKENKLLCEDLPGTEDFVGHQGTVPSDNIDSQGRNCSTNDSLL
Sequence of Gonadotropin-releasing hormone receptor (Homo sapiens) (P30968 whole entry, looked up): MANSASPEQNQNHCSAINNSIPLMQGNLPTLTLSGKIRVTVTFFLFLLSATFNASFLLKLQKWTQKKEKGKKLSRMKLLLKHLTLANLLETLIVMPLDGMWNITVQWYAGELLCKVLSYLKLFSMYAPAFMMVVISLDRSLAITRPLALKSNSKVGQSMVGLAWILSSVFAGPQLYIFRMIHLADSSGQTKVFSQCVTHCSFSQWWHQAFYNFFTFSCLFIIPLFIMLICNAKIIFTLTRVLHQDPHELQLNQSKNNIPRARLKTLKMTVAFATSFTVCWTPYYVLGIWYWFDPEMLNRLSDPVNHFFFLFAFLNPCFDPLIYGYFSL
Sequence of Muscarinic acetylcholine receptor M1 (Homo sapiens) (P11229 whole entry, looked up): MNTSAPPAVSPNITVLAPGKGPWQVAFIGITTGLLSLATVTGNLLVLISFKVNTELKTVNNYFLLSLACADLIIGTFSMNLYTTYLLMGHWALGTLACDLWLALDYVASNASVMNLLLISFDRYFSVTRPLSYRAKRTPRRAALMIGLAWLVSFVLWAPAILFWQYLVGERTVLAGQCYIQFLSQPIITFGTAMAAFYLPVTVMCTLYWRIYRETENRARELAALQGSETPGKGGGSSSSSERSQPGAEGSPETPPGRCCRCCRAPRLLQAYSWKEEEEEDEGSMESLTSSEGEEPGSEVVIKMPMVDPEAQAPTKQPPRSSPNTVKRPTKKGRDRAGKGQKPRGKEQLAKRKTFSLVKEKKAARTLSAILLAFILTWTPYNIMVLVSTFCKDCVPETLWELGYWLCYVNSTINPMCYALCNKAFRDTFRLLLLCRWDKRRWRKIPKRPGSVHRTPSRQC
Sequence of 5-hydroxytryptamine receptor 2A (Homo sapiens) (P28223 whole entry, looked up): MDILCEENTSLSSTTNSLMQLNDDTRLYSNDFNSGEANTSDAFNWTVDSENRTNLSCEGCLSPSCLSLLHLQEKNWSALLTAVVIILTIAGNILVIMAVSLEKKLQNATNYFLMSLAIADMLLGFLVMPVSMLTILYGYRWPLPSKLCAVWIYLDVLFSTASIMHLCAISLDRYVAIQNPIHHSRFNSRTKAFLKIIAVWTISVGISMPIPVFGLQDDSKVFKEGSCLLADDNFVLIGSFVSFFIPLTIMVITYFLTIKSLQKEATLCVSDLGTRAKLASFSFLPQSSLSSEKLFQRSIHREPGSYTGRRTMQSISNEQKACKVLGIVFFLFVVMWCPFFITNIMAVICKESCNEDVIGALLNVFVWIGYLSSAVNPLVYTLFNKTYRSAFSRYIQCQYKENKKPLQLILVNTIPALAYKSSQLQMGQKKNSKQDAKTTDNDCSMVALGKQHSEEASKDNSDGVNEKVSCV
Sequence of D(2) dopamine receptor (Homo sapiens) (P14416 whole entry, looked up): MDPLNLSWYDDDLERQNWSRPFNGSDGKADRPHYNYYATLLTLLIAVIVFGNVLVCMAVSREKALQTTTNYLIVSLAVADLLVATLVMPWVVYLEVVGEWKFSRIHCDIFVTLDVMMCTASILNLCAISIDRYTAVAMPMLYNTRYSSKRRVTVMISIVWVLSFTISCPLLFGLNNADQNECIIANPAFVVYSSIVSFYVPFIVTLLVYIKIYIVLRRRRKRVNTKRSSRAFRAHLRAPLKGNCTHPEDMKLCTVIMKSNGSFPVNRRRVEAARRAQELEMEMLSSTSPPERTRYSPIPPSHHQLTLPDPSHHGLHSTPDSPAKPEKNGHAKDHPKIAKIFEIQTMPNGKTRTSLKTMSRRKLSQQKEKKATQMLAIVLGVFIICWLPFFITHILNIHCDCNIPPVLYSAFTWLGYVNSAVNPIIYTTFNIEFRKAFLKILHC

CCOC(=O)c1ccccc1
inactive: [1] | [2] | [3] | [4] | [5] | [6] | [7] | [8] | [9] | [10] | [11] | [12] | [13] | [14] | [15] | [16] | [17]

On1nnc2ccccc21
inactive: [1] | [2] | [3] | [4] | [5] | [6] | [7] | [8] | [9] | [18] | [11] | [12] | [13] | [14] | [16] | [17] | [19]

O=C(O)c1cn(C2CC2)c2cc(Cl)c(F)cc2c1=O
active: [2] 13.3 µM
inactive: [1] | [3] | [4] | [5] | [6] | [7] | [8] | [9] | [10] | [18] | [11] | [12] | [13] | [16] | [17] | [19]

NC(=O)CC[C@@H](N)C(=O)O
inactive: [1] | [2] | [3] | [4] | [5] | [6] | [7] | [8] | [9] | [10] | [18] | [11] | [12] | [14] | [15] | [16] | [17] | [19]

COc1cc2c(cc1N)oc1ccccc12
active: [2] 62.4 µM | [7] 33.1 µM
inactive: [1] | [3] | [4] | [5] | [6] | [8] | [9] | [10] | [18] | [11] | [12] | [13] | [14] | [15] | [17] | [19]

Cc1ccc(NC(N)=O)cc1
inactive: [1] | [2] | [3] | [4] | [5] | [6] | [7] | [8] | [9] | [10] | [18] | [11] | [12] | [13] | [14] | [15] | [16] | [17] | [19]

O=C(O)c1ccc(Cl)cc1Cl
inactive: [1] | [2] | [3] | [4] | [5] | [6] | [7] | [8] | [9] | [10] | [11] | [12] | [13] | [14] | [15] | [16] | [17] | [19]

O=C1C(=O)c2ccccc2C(O)=C1C1CCC(c2ccc(Cl)cc2)CC1 (stereo not given)
active: [2] 13.3 µM
inactive: [1] | [3] | [4] | [5] | [6] | [7] | [8] | [9] | [18] | [11] | [12] | [13] | [14] | [15] | [16] | [17] | [19]

CS(=O)(=O)c1ccc(-c2cn3ccccc3n2)cc1
active: [2] 33.5 µM | [7] 17.8 µM
inactive: [1] | [3] | [4] | [5] | [6] | [8] | [9] | [10] | [11] | [12] | [13] | [14] | [15] | [16] | [17] | [19]

C[C@H](O)C(=O)Nc1c(I)c(C(=O)NC(CO)CO)c(I)c(C(=O)NC(CO)CO)c1I
inactive: [1] | [2] | [3] | [4] | [5] | [6] | [7] | [8] | [9] | [10] | [18] | [11] | [12] | [14] | [15] | [16] | [17] | [19]

CC1=C(C(=O)OC(C)C)C(c2cccc([N+](=O)[O-])c2)C(C(=O)OC2CN(C(c3ccccc3)c3ccccc3)C2)=C(N)N1 (stereo not given)
active: [1] 8.41 µM | [9] 11.2 µM
inactive: [2] | [3] | [4] | [5] | [6] | [7] | [8] | [11] | [12] | [13] | [16] | [20] | [19]

COC(=O)c1c(C)cc(O)c(C)c1O
inactive: [1] | [2] | [3] | [4] | [5] | [6] | [7] | [8] | [9] | [10] | [18] | [11] | [12] | [13] | [14] | [15] | [20] | [17] | [19]

O=C(O)C(Cc1cc(I)c(O)c(I)c1)c1ccccc1 (stereo not given)
inactive: [1] | [2] | [3] | [4] | [5] | [6] | [7] | [8] | [9] | [10] | [18] | [11] | [12] | [13] | [15] | [16] | [17]

CC(CN(C)C)C(C)(O)Cc1ccc(Cl)cc1 (stereo not given)
inactive: [1] | [2] | [3] | [4] | [5] | [6] | [7] | [8] | [9] | [10] | [11] | [12] | [15] | [16] | [20] | [19]
